HP1b binding inh = inhibitors of HP1-beta chromodomain binding to methylated histone tails; P83916; AlphaScreen HP1-beta / biotin-H3K9me3 peptide binding; Potency, µM (doses to about 114 µM), without a hit: at the top dose activity change, negative = inhibition, actives largely listed as inhibitors; 390,000 tested, 0.56% active; note: potency is the fitted concentration of half-maximal effect; nearly all actives have a fitted effect of over 70% in size
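HP1-beta protein (50 nM final) preincubated 30 min at room temperature with biotinylated H3(1-18)K9me3 peptide (50 nM) in PBS pH 7.4, 0.01% Tween-20, then compound added for 30 min. AlphaScreen streptavidin donor/nickel chelate acceptor beads (10 ug/mL final), 30 min dark, luminescence read.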
CtBP-E1A blk = inhibitors of CtBP/E1A interaction | activity change, % (concentration not given with the values) | 340,000 tested, 0.49% active | AID 651724 | AlphaScreen GST-E1A/His-CtBP binding, 1536-well; active compounds read low; in the data active = activity change below about -65%; inconclusive = mostly about -30% to -63%; note: % is set by controls: 0 for no effect and ±100 for the full control effect
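Steps: dispense buffer (Tris pH 8.0, NaCl 300 mM, TCEP 1 mM, BSA, Tween 20); add 5X protein mix (GST-E1A, His-CtBP, 125 nM each); pin 23 nL compound; 2 h at 37 °C, dark; add 5X beads (50 ug/mL); 1 h; read.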
Six1-Eya2 inh = blocks human Six1 binding to Eya2. Q15475+O00167. AlphaScreen GST-Six1/His-Eya2 binding, biochemical; active compounds read low. activity change, % (concentration not given with the values). 360,000 tested, 0.56% active; in the data active = activity change below about -65%; inconclusive = mostly about -30% to -63%; note: % is set by controls: 0 for no effect and ±100 for the full control effect
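AlphaScreen with GST-Six1 and His-Eya2 (5X mix: 250 nM and 500 nM), glutathione donor and nickel acceptor beads; buffer 50 mM Tris pH 8.0, 300 mM NaCl, 1 mM TCEP; 1 h at 37 C in the dark.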
BAZ2B block = blocks human BAZ2B; Q9UIF8; AlphaScreen BAZ2B-H3K14Ac peptide displacement; Potency, µM (titrated, usually from 114 µM), without a hit: at the top dose activity change, negative = inhibition, hits mostly inhibitors; 360,000 tested, 4.4% active; note: potency is the fitted concentration of half-maximal effect; % is set by controls: 0 for no effect and ±100 for the full control effect; nearly all actives have a fitted effect of over 60% in size
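BAZ2B (50 nM) with biotin-H3(5-23)K14Ac peptide (50 nM) in PBS pH 7.4, 0.01% Tween-20, preformed 30 min, then compound 30 min at room temperature; top concentration 110uM. AlphaScreen streptavidin donor/nickel chelate acceptor beads (10 ug/mL final), 20 min dark, signal read.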
G9a inh = blocks human histone lysine methyltransferase G9a; 350,000 tested, 8.8% active; AID 504332; G9a H3K9 monomethylation, AlphaScreen, 2 h; Q96KQ7; Potency, µM (series often up to 102 µM), without a hit: at the top dose activity, negative = inhibition, most hits filed as inhibitors; note: potency is the fitted concentration of half-maximal effect; % is set by controls: 0 for no effect and ±100 for the full control effect; nearly all actives have a fitted effect of over 75% in size
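Methyltransferase reactions run at room temperature for 2 h (20 nM enzyme, 500 nM biotin-H3K9 peptide, 20 uM SAM) after a 15 min compound preincubation; product detected by AlphaScreen beads and anti-H3K9me1 antibody.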
JMJD2A Tudor inh = blocks the human JMJD2A Tudor domain; O75164; AlphaScreen JMJD2A-Tudor / H3K4me3 peptide binding; Potency, µM (titrated, usually from 114 µM), for inactives: at the top dose activity change, negative = inhibition, most hits filed as inhibitors; 390,000 tested, 4.4% active; AID 504339; note: potency is the fitted concentration of half-maximal effect; % is set by controls: 0 for no effect and ±100 for the full control effect; nearly all actives have a fitted effect of over 50% in size
Target sequence (O75164 whole entry, looked up, the tested form may be a part): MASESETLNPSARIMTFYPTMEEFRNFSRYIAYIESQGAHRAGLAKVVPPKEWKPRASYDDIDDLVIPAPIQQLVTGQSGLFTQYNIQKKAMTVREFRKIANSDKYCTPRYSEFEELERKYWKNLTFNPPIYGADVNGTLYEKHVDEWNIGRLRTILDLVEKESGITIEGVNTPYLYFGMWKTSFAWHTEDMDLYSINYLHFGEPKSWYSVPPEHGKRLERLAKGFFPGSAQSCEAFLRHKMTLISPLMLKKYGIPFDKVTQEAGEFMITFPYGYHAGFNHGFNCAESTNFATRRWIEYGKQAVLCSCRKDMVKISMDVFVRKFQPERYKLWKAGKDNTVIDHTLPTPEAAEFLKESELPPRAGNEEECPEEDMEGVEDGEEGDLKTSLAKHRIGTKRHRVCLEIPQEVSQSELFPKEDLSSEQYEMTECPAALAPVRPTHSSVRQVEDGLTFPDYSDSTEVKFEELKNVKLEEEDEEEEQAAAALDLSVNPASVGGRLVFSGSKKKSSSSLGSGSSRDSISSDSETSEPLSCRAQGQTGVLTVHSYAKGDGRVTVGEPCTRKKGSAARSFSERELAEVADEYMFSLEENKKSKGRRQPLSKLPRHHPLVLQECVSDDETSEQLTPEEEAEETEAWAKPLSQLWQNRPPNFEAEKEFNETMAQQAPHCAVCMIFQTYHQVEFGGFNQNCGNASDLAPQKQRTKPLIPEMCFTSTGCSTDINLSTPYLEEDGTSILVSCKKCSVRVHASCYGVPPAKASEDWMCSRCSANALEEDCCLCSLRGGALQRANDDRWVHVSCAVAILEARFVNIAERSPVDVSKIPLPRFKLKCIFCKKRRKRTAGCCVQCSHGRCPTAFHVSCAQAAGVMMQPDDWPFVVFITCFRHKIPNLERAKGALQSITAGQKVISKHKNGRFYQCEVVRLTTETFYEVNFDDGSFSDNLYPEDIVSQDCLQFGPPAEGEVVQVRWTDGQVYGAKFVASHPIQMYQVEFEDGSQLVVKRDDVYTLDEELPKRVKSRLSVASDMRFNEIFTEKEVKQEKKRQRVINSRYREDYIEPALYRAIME
Numbers without * were called inactive; ? = inconclusive; . = not tested or not shown; [ ] = remark or other dose. Hits are enriched below; roughly 10% of the tested compounds scored in any of these assays. Unless noted, calls come from the whole dose curve; as a rule, active = well fitted inhibition curve with a large enough effect; inconclusive = small, poorly fitted or top-dose-only effect; inactive = no such curve, though single readings can be large or run the other way.

SMILES	HP1b binding inh	CtBP-E1A blk	Six1-Eya2 inh	BAZ2B block	G9a inh	JMJD2A Tudor inh
CC(C)CC(=O)Nc1ccc(C(=O)COc2ccc(-c3nnco3)cc2)cc1	-23%	-5	-1	3%	-2%[59 µM]	79µM*
COc1ccc(NC(=O)c2cc(=O)c3cc(C)cc(C)c3o2)cc1	19%	.	.	4%	4%[59 µM]	-11%
CO/N=C(\C(=O)N[C@@H]1C(=O)N2C(C(=O)O)=C(COC(C)=O)CS[C@@H]12)c1csc(N)n1	.	.	.	.	-39%[12.7 µM]	.
C=C(C)C(=O)Nc1cccc(C2=NOC3(C2)C[C@@H](C(N)=O)N(C(=O)CCCCC)C3)c1 (stereo partly drawn)	1.6µM*	5	-28	1.4µM*	?	1.8µM*
O=C(NCCCN1CCN(c2ccccc2F)CC1)c1ccc2nc(N3CCCCC3)sc2c1	-19%	.	.	-11%	11µM*	?
O=S(=O)(Nc1ccc(-c2cn3c(n2)SCC3)cc1)c1cccs1	2%	?	-3	-27%	35µM*	-31%
Cc1[nH]n(-c2ccccc2)c(=O)c1/C=N/c1ccccn1	9%	0	-2	?	-24%	-2%
O=C(c1ccccc1F)N1CCOCC1	44%	.	-5	2%	-30%	1%
CCOC(=O)CN1CC23C=CC(O2)C(C(=O)Nc2ccc(OC)cc2OC)C3C1=O (stereo not drawn)	51%	4	-3	3%	50µM*	-13%
CCc1c(C)[nH]n(-c2nc(-c3cccc([N+](=O)[O-])c3)cs2)c1=O	-14%	-5	-17	-1%	0%[59 µM]	?
O=C1CSC(=S)N1/N=C/c1cc(Br)c(O)c(Br)c1	-36%[57 µM]	?	?	35µM*	40µM*	16µM*
COc1ccccc1N(C(=O)c1snc(C(N)=O)c1N)C(C(=O)NC1CCCC1)c1ccc(N(C)C)cc1 (stereo not drawn)	-28%	1	13	35µM*	-6%	?
O=C(Nc1ccc(Nc2ccncc2)cc1)c1ccc(Nc2ccnc3ccc([N+](=O)[O-])cc23)cc1[N+](=O)[O-]	-37%	.	1	-18%	50µM*	?
CSc1ccc(Cc2ccc(Cl)cc2Cl)nn1	32%	18	7	8%	17%[59 µM]	19%
Cc1nnc(N2C(=O)C(O)=C(C(=O)c3ccco3)C2c2cccc3ccccc23)s1 (stereo not drawn)	0%	8	-2	-26%	50µM*	-24%
Cc1ccc(C(=O)NNC(=O)/C=C\C(=O)O)cc1	40%	1	8	?	50µM*	-12%
CC1CCCC(C)N1C(=O)c1cc(-c2ccco2)on1 (stereo not drawn)	24%	1	7	0%	50µM*	-7%
COc1ccc(C2c3[nH]c4ccccc4c3CCN2C(=O)c2ccc(=O)n(C)n2)c(F)c1 (stereo not drawn)	17%	0	-5	?	.	?
Cc1cccn2c(=O)c(/C=C(\C#N)C(N)=O)c(N3CCN(c4cccc(Cl)c4)CC3)nc12	-11%	?	?	-34%	22µM*	?
Cc1cc(-n2c(SCC(=O)Nc3ccc(Br)cc3)nc3n[nH]c(C)c3c2=N)ccc1Cl	26%	2	1	-2%	11%[59 µM]	-11%
CC(C)N=C1NN=C(c2cccs2)CS1	-12%	0	-2	-14%	20µM*	-7%[57.1 µM]
CCOc1ccc(NC(=O)C(C)n2c(=O)cc(-c3ccccc3)c3c(C)nn(C)c32)cc1 (stereo not drawn)	15%	.	.	-8%	3%[59 µM]	-13%
CN(c1ccc(O)cc1)c1nc(-c2ccccc2)cs1	-8%	0	-21	50µM*	?	-24%
CC(C)c1ccc(Nc2c(-c3ccc(N4CCOCC4)cc3)nc3ncccn23)cc1	26%	.	.	-16%	2%[59 µM]	-22%
N#C/C(=N\Nc1ccc(Cl)cc1)C(=O)c1ccccc1	?	-6	-17	50µM*	?	45µM*
SMILES	HP1b binding inh	CtBP-E1A blk	Six1-Eya2 inh	BAZ2B block	G9a inh	JMJD2A Tudor inh
CCc1noc(C)c1C(=O)Nc1nc2ccc(S(C)(=O)=O)cc2s1	46%	4	4	12%	50µM*	-1%
Cc1ccc(O)c2ncccc12	.	.	.	.	30%[12.7 µM]	.
O=C(NC(=S)NCc1ccc2c(c1)OCO2)c1ccccc1	-10%	-3	-10	?	?	-29%
COc1ccc(CCN2C(=O)N(c3ccc(F)cc3)C(=O)C2CC(=O)Nc2ccc(OC)cc2)cc1 (stereo not drawn)	16%	.	.	-10%	-2%[59 µM]	-24%
CCOc1ccc(/C=C2\SC(=S)N(N3C(=O)C4CC4C3=O)C2=O)cc1 (stereo not drawn)	-21%	7	-4	-25%	40µM*	?
O=C(/C=C/c1ccco1)N1CCN(c2ccccc2)CC1	13%	3	-4	-28%	?	0%
COc1cc(/C=C2/C(=N)N3C(c4ccccc4)=CSC3=NC2=O)ccc1OCC(=O)O	-31%	5	-5	50µM*	.	?
CCCCN(CCCC)CC(O)COc1ccc(Br)cc1 (stereo not drawn)	?	-1	6	32µM*	7.9µM*	1.4µM*
Nc1[nH]nc2ncc3cc4ccccc4nc3c12	26%	-23	?	?	35µM*	-21%
O=C(N/N=C/c1ccccn1)c1cc(-c2cccc3ccccc23)n[nH]1	?	?	-14	-2%	29%	?
Cc1cc(NC(=O)c2ccc([N+](=O)[O-])o2)ccc1NC(=O)c1ccco1	17%	-16	-4	?	79µM*	-23%
COc1ccccc1NC(=O)CCc1nc2ccccc2s1	1%	0	0	-12%	1%	20µM*
COc1cc(-c2nc3ccc(N4CCN(C)CC4)cc3[nH]2)cc(OC)c1OC	5%	-8	-26	-35%	40µM*	-5%
Cc1ccc(CNC(=O)c2ccc3c(c2)c(C)c(C)n3Cc2ccc(Cl)cc2)o1	29%	.	.	-26%	?	?
CCc1ccccc1NC(=O)Cn1cc(C(=O)c2ccc(Cl)cc2)c(=O)c2ccc(C)nc21	13%	.	.	8%[57.1 µM]	-23%[59 µM]	-21%
CC(C)CNC(=O)C1Nc2ccc(C(F)(F)F)cc2C2C=CCC12 (stereo not drawn)	14%	5	1	.	.	-22%
O=C1OC(c2ccccc2)=C/C1=C\N1CCOCC1	-1%	3	-6	-35%	8.9µM*	?
CCNC(=S)N/N=C1\C(=O)c2cccc3cccc1c23	-2%	-15	-11	-10%	3%[59 µM]	-17%
COc1cccc(N2C(=O)C(CC(=O)Nc3ccccc3)N(CCc3sccc3C)C2=O)c1 (stereo not drawn)	35%	.	.	-14%	1%[59 µM]	-17%
O=C1/C(=C\c2ccccn2)SC(=S)N1Nc1ncc(C(F)(F)F)cc1Cl	-33%	-11	-9	79µM*	10µM*	56µM*
